The source of these data is PubChem BioAssay (NCI).

Test [1] is described as follows: NCI Yeast Anticancer Drug Screen. Data for the rad50 strain (AID 155).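 Also: 0% = growth of vehicle-only cultures of the same strain.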 The note with it: S. cerevisiae rad50 strain growth inhibition; at 50.0 µM; active compounds read high. Summed up:
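Vehicle-treated cultures provide the reference for the growth inhibition reported for compound-exposed, repair-deficient yeast.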

Test [2] in a line: NCI Yeast Anticancer Drug Screen. Data for the mec2-1 strain (AID 157). Conditions: S. cerevisiae mec2-1 strain, at 50.0 µM, active compounds read high. Summed up: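 mec2-1 yeast strain, carrying an alteration in DNA damage repair or cell cycle control, was exposed to compounds; growth inhibition was measured relative to vehicle-treated controls.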
Test [3] in a line: NCI Yeast Anticancer Drug Screen. Data for the sgs1 mgt1 strain (AID 161).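 Also: 0% = growth of cultures given vehicle only.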 Conditions: S. cerevisiae sgs1 mgt1 strain, at 50.0 µM, active compounds read high. The method in brief: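 Yeast cells carrying a defined DNA-repair defect were exposed to test compounds. Growth inhibition was measured relative to vehicle-treated controls.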
Test [4] can be described thus: NCI Yeast Anticancer Drug Screen. Data for the cln2 rad14 strain (AID 165).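 Also: 0% = growth equal to vehicle treated cultures.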 The note with it: S. cerevisiae cln2 rad14 strain, at 50.0 µM, active compounds read high. The method in brief: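 Yeast carrying cln2 and rad14 alterations (cell cycle control and DNA damage repair) were exposed to compounds. Growth inhibition was measured against vehicle-treated controls.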
Test [5] is described as follows: NCI Yeast Anticancer Drug Screen. Data for the bub3 strain (AID 167). Conditions: S. cerevisiae bub3 mutant strain, at 50.0 µM, active compounds read high. The method in brief:
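Mutant yeast screening strain plus compound; vehicle-treated cultures serve as the 0% inhibition reference.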

The nature of test [6]: NCI Yeast Anticancer Drug Screen. Data for the mlh1 rad18 strain (AID 175). The note with it: S. cerevisiae mlh1 rad18 strain growth inhibition; at 50.0 µM; active compounds read high. Summed up: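 Growth inhibition of the yeast strain was measured after compound exposure and expressed relative to vehicle-treated controls. The strain carries defined defects in DNA damage repair.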

Molecules are shown by their SMILES. Compounds without any hit were thinned out: in the full panel of roughly 79,000, 15% have a hit. Unmarked numbers belong to inactive results. Activity calls are given as the source filed them. Rule as the data show it: active = growth inhibition above about 70%; inactive = the rest.

Turning to `Nc1nc(O)cc(=O)[nH]1`, the growth inhibition is 3.35% in test [1]; -1.95% in test [2]; -0.65% in test [3]; -8.5% in test [4]; 2.35% in test [5]; -3.25% in test [6].
As to `C=C(C)C(=O)OC1C[C@H](COC(C)=O)C2CC=C(CO)C2C2OC(=O)C(=C)[C@H]12` (stereo partly specified), the growth inhibition in test [1] is 16.9%; in test [2], 15.1%; in test [3], 10.2%; in test [4] it was -1.25%; in test [5] it was -1.25%; in test [6], 25.1%.
As to `c1ccc(-c2cc(-c3cc(-c4ccccc4)n(-c4ccccc4)n3)nn2-c2ccccc2)cc1`, the growth inhibition in test [1] is -2.9%; in test [2] it was -13.2%; in test [3], -19.3%; in test [4], -2.55%; in test [5], -14%; in test [6], -38.3%.
As to `CCN(CC)CCCNc1ncc(C)c2[nH]c3ccncc3c12`, the growth inhibition was 2.9% in test [1]; 22.6% in test [2]; 0.4% in test [3]; -9.1% in test [4]; -0.25% in test [5]; 12.1% in test [6].
`CN1COc2c(ccc3c4c(ccc23)CN(C)CO4)C1`: the growth inhibition in test [1] is 3.15%; in test [2], 17.9%; in test [3], 16.6%; in test [4], -47%; in test [5], 1.75%; in test [6] it was 35.4%.
As to `Cc1ccc(S(=O)(=O)/C=C(\I)c2ccc([N+](=O)[O-])cc2)cc1`, the growth inhibition in test [1] is 98.8% (active); in test [2] it was 99.2% (active); in test [3], 99.3% (active); in test [4] it was 98.8% (active); in test [5], 98.9% (active); in test [6] it was 99.1% (active).
Turning to `O=NN(CCOS(=O)(=O)c1ccc(Br)cc1)C(=O)NC1CCCCC1`, the growth inhibition in test [1] is 32%; in test [2], 9.25%; in test [3], 18.6%; in test [4], 28.6%; in test [5] it was -1.95%; in test [6] it was 25.2%.
As for `COc1ccc(C(=O)CC(C#N)c2ccccc2Cl)cc1` (stereo unspecified), the growth inhibition in test [1] is 19.8%; in test [2], 39%; in test [3] it was 41.2%; in test [4], 13.1%; in test [5], 64%; in test [6] it was 8.6%.
On to `COc1cc(C=O)ccc1OC(=O)Nc1ccc(F)c([N+](=O)[O-])c1`, for which the growth inhibition in test [1] is 0.8%; in test [2] it was 30.4%; in test [3] it was 19.1%; in test [4], -2.45%; in test [5] it was 28.1%; in test [6], 14.7%.
Regarding `c1ccc(CCCCCCc2ccccc2)cc1`, the growth inhibition in test [1] was -33.9%; in test [2], -22%; in test [3] it was -8.5%; in test [4], -6.55%; in test [5], -14.6%; in test [6] it was 1.3%.
Regarding `CC(C)CCCC(C)C1CCC2C3CC([N+](=O)[O-])=C4CC(O[N+](=O)[O-])CCC4(C)C3CCC12C` (stereo unspecified), the growth inhibition in test [1] was 50.4%; in test [2], 20.1%; in test [3], 37.1%; in test [4] it was 23.6%; in test [5], 1.95%; in test [6] it was 20.2%.
As for `COc1c(NC(=O)c2cccc(C(=O)Nc3cccc([N+](=O)[O-])c3OC)c2)cccc1[N+](=O)[O-]`, the growth inhibition in test [1] was -30.6%; in test [2], -15.8%; in test [3], -19.9%; in test [4], -49.1%; in test [5] it was -0.7%; in test [6] it was -15.5%.
With `CCC[CH2][Ge]([CH2]CCC)([CH2]CCC)[O]C(=O)CCl`, the growth inhibition in test [1] is -14.2%; in test [2] it was 31.7%; in test [3] it was -4.75%; in test [4] it was -52.9%; in test [5] it was -13.2%; in test [6], 31.9%.
In the case of `Cc1cc2nc3c(=O)[nH]c(=O)nc-3n(CCN(CCO)CCO)c2cc1Cl`, the growth inhibition in test [1] is 58.9%; in test [2], 7.95%; in test [3] it was 48.3%; in test [4], 14.8%; in test [5], 1.55%; in test [6], 17.8%.
With `O=C1CC2CC1C1C(=O)OC(=O)C21` (stereo unspecified), the growth inhibition in test [1] was -6.8%; in test [2], 5.95%; in test [3], -6.7%; in test [4] it was -1.6%; in test [5], -6.9%; in test [6], -8.6%.
As for `CC(=O)O[C@]12CCCCCCC1C1(O)C(O)CCC[C@H]12` (stereo partly specified), the growth inhibition was -23.6% in test [1]; -1.95% in test [2]; -53.2% in test [3]; -8.95% in test [4]; -22.2% in test [5]; -36.6% in test [6].
As for `Cc1cc2c(c(C(=O)NCC(=O)O)c1)Oc1c(cc(C)cc1C(=O)NCC(=O)O)S2`, the growth inhibition was -17% in test [1]; 20.1% in test [2]; -4.95% in test [3]; 14.8% in test [4]; -29.9% in test [5]; 20.9% in test [6].
On to `CNC(=O)c1c(-c2ccc(F)cc2)noc1C`, for which the growth inhibition in test [1] is -6.7%; in test [2], -10.5%; in test [3], 25.4%; in test [4] it was 9.05%; in test [5], 17.4%; in test [6] it was 10.1%.
Turning to `CN1CCS(=O)(=O)CC1`, the growth inhibition in test [1] was 5.4%; in test [2], -40%; in test [3], -17.6%; in test [4], -2.55%; in test [5], 1.75%; in test [6], 5.05%.
Take `CCN(CC)CCC(=O)Nc1cc(OC)cc2cccnc12`: the growth inhibition is 10.7% in test [1]; 10.5% in test [2]; 6.25% in test [3]; -21.1% in test [4]; -19.4% in test [5]; -8.1% in test [6].
As for `CCCCC(=O)N/N=C\c1cc(Cl)ccc1[N+](=O)[O-]`, the growth inhibition in test [1] was 17.6%; in test [2], 1.6%; in test [3] it was -6.65%; in test [4], 33.2%; in test [5] it was 7.7%; in test [6], 1.05%.
